Values without a mark were called inactive. Results filed as inconclusive are left out. A call without a number means that no potency is given here. The source made the active and inactive calls. Unless noted, calls come from the whole dose curve; as a rule, active = well fitted curve in the direction sought with a large enough effect in the repeat runs; inconclusive = weak or mixed curves; inactive = no such curve, though single readings can be large; an effect the other way counts as inactive or inconclusive.
Legend:
[1] = qHTS assay to identify small molecule agonists of the hypoxia (HIF-1) signaling pathway - cell viability counter screen (AID 1224844; calls by dose curve; note: nearly all actives have a fitted effect of over 50% in size; note: potency is the fitted concentration of half-maximal effect)
Procedure, shortened: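 In this counter screen, HRE-bla ME-180 cell viability after 17 hrs of compound exposure at 37C was read by CellTiter-Glo luminescence, multiplexed with the beta-lactamase reporter measurement.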

[2] = qHTS assay to identify small molecule agonists of H2AX (AID 1224845; active = well fitted activation curve with a large enough effect in the signal ratio in the repeat runs, not every such curve was filed as active; the % refers to the signal ratio; note: potency is the fitted concentration of half-maximal effect)
Procedure, shortened: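 Phospho-H2AX Ser139 measured by HTRF (ex 320 nm; em 665 and 620 nm) after 24 hr antibody incubation. Compounds, 15 concentrations, 0.76% DMSO, were applied to CHO-K1 cells for 3hr at 37C before lysis.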

[3] = qHTS assay to identify small molecule agonists of H2AX - cell viability counter screen (AID 1224847; calls by dose curve; note: nearly all actives have a fitted effect of over 30% in size; note: potency is the fitted concentration of half-maximal effect)
Procedure, shortened: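 Quantitative HTS viability measurement: CHO-K1 wild-type cells in serum (10% FBS) medium, short 3 hr drug exposure at 37C with 0.76% DMSO, CellTiter-Glo luminescent detection.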

[4] = qHTS assay to identify small molecule agonists of the estrogen related receptor (ERR) signaling pathway from Tox21 library (AID 1224849; calls by dose curve; note: nearly all actives have a fitted effect of over 15% in size); conditions: ERR reporter cell line, ONE-Glo luciferase, 18 h; at 92.4 µM (top of the series) unless noted
Procedure, shortened: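 Luciferase activity in ERR pathway reporter cells served as the agonist readout; exposure lasted 18 h at 37 C, with ONE-Glo detection after 30 min at room temperature.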

[5] = qHTS RealTime-Glo MT Cell Viability Assay in HEK293 cells - 32 hour (AID 1224868); note: nearly all actives have a fitted effect of over 50% in size; note: potency is the fitted concentration of half-maximal effect
Procedure, shortened: (§1)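 Assay medium contained NanoLuc luciferase plus cell-permeant prosubstrate, added with HEK293 cells at 600 cells/well. After 5 h at 37 C/5% CO2 compounds were added; plates stayed at 37 C for 40 h with serial luminescence reads.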

[6] = A CellTox Green Cytotoxicity Assay to monitor cytotoxicity in HEK293 cells - 0 hour (AID 1224869); note: nearly all actives have a fitted effect of over 50% in size
Procedure, shortened: (§2)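 Real-time, in one plate: 600 HEK293 cells/well with dead-cell DNA dye, pinned compound after 5 h, 37 C incubation over 40 h; viable cells give no appreciable fluorescence.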

[7] = qHTS RealTime-Glo MT Cell Viability Assay in HepG2 cells - 40 hour (AID 1224870); note: nearly all actives have a fitted effect of over 50% in size
Procedure, shortened: (§3)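 Real-time viability: cells seeded at 600 per well together with NanoLuc and cell-permeant prosubstrate, compounds added after 5 h incubation. Luminescence tracked at 0, 8, 16, 24, 32 and 40 h of exposure.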

[8] = qHTS RealTime-Glo MT Cell Viability Assay in HEK293 cells - 16 hour (AID 1224872); note: nearly all actives have a fitted effect of over 50% in size; note: potency is the fitted concentration of half-maximal effect
Procedure, shortened: as §1

[9] = qHTS RealTime-Glo MT Cell Viability Assay in HEK293 cells - 40 hour (AID 1224874); conditions: RealTime-Glo luminescence; max response: hits give low values; note: nearly all actives have a fitted effect of over 50% in size; note: potency is the fitted concentration of half-maximal effect
Procedure, shortened: (§4)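 Kinetic, non-lysing viability readout. Seed HEK293 (600/well) with reagent, incubate 5 h at 37 C/5% CO2, pin 23 nL compound in DMSO, incubate at 37 C, read luminescence at 0, 8, 16, 24, 32, 40 h.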

[10] = A CellTox Green Cytotoxicity Assay to monitor cytotoxicity in HepG2 cells - 16 hour (AID 1224876); note: nearly all actives have a fitted effect of over 45% in size
Procedure, shortened: (§5)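 Cytotoxicity was tracked as dead-cell DNA fluorescence in HepG2 cells treated with test compounds at 37 C; each time-point value comes from one kinetic series spanning 0, 8, 16, 24, 32 and 40 h.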

[11] = qHTS RealTime-Glo MT Cell Viability Assay in HepG2 cells - 32 hour (AID 1224877); note: nearly all actives have a fitted effect of over 55% in size
Procedure, shortened: (§6)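 qHTS, HepG2, 600 cells/well, RealTime-Glo (NanoLuc + prosubstrate) added with cells; 5 h preincubation; DMSO compound addition; 37 C; luminescence at 0/8/16/24/32/40 h.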

[12] = A CellTox Green Cytotoxicity Assay to monitor cytotoxicity in HepG2 cells - 24 hour (AID 1224878); note: nearly all actives have a fitted effect of over 45% in size; note: potency is the fitted concentration of half-maximal effect
Procedure, shortened: as §5

[13] = A CellTox Green Cytotoxicity Assay to monitor cytotoxicity in HepG2 cells - 40 hour (AID 1224879); note: nearly all actives have a fitted effect of over 40% in size; note: potency is the fitted concentration of half-maximal effect
Procedure, shortened: as §5

[14] = qHTS RealTime-Glo MT Cell Viability Assay in HEK293 cells - 0 hour (AID 1224880); note: top concentration of the series differs between compounds; nearly all actives have a fitted effect of over 45% in size
Procedure, shortened: as §4

[15] = qHTS RealTime-Glo MT Cell Viability Assay in HepG2 cells - 24 hour (AID 1224867); note: nearly all actives have a fitted effect of over 50% in size
Procedure, shortened: as §6

[16] = A CellTox Green Cytotoxicity Assay to monitor cytotoxicity in HEK293 cells - 40 hour (AID 1224871); note: nearly all actives have a fitted effect of over 45% in size
Procedure, shortened: as §2

[17] = A CellTox Green Cytotoxicity Assay to monitor cytotoxicity in HEK293 cells - 24 hour (AID 1224875); note: nearly all actives have a fitted effect of over 45% in size
Procedure, shortened: as §2

[18] = qHTS assay to identify small molecule agonists of the hypoxia (HIF-1) signaling pathway (AID 1224846; active = well fitted activation curve with a large enough effect in the signal ratio in the repeat runs, not every such curve was filed as active; the % refers to the signal ratio)
Procedure, shortened: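 ME-180 HRE-bla reporter cells; compounds in DMSO, 17 h at 37C; read-out beta-lactamase via CCF4-AM FRET.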

[19] = qHTS RealTime-Glo MT Cell Viability Assay in HepG2 cells - 8 hour (AID 1224873); note: nearly all actives have a fitted effect of over 55% in size
Procedure, shortened: as §3

C=CCC1=C(C)[C@@H](OC(=O)[C@@H]2[C@@H](C=C(C)C)C2(C)C)CC1=O
Potency [1]: 54.9 µM (active)
Potency [2]: 56.6 µM (active)
Potency [3]: 50.5 µM (active)
activity change, positive = activation [4]: -64.6%
Potency [5]: 13.8 µM (active)
Potency [6]: inactive
Potency [7]: inactive
Potency [8]: 11 µM (active)
Potency [9]: 21.9 µM (active)
Potency [10]: inactive
Potency [11]: inactive
Potency [12]: 49 µM (active)
Potency [13]: 49 µM (active)
outcome [14]: inactive

CC(C)(C)C(=O)C(Oc1ccc(Cl)cc1)n1cncn1 (configuration not stated)
Potency [1]: inactive
Potency [2]: inactive
Potency [3]: inactive
Potency [15]: inactive
Potency [6]: inactive
Potency [7]: inactive
Potency [16]: inactive
Potency [8]: inactive
Potency [17]: inactive
Potency [10]: inactive
Potency [11]: inactive
Potency [12]: inactive
Potency [13]: inactive
outcome [14]: inactive

O=C(Cc1ccccc1)OCc1ccccc1
Potency [1]: inactive
Potency [2]: inactive
Potency [3]: inactive
Potency [15]: inactive
Potency [5]: inactive
Potency [6]: inactive
Potency [7]: inactive
Potency [8]: inactive
max response [9]: -18.6%
Potency [17]: inactive
Potency [10]: inactive
Potency [11]: inactive
Potency [12]: inactive
Potency [13]: inactive
outcome [14]: inactive

O=[N+]([O-])c1cccc(O)c1
Potency [1]: inactive
Potency [2]: inactive
outcome [18]: inactive
Potency [15]: inactive
Potency [5]: inactive
Potency [6]: inactive
Potency [7]: inactive
Potency [16]: inactive
Potency [8]: inactive
Potency [19]: inactive
max response [9]: 4.13%
Potency [10]: inactive
Potency [11]: inactive
Potency [12]: inactive
Potency [13]: inactive
outcome [14]: inactive

COP(=S)(OC)Oc1ccc(S(N)(=O)=O)cc1
Potency [1]: inactive
Potency [2]: inactive
outcome [18]: inactive
Potency [3]: inactive
Potency [5]: inactive
Potency [6]: inactive
Potency [7]: inactive
Potency [16]: inactive
Potency [8]: inactive
max response [9]: -1.36%
Potency [17]: inactive
Potency [10]: inactive
Potency [11]: inactive
Potency [12]: inactive
Potency [13]: inactive
outcome [14]: inactive

O=[N+]([O-])c1cccc2cccnc12
Potency [1]: inactive
Potency [2]: inactive
outcome [18]: inactive
Potency [3]: inactive
Potency [5]: inactive
Potency [6]: inactive
Potency [7]: inactive
Potency [16]: inactive
Potency [8]: inactive
Potency [19]: inactive
max response [9]: -7.09%
Potency [10]: inactive
Potency [11]: inactive
Potency [12]: inactive
Potency [13]: inactive
outcome [14]: inactive

CC(C(O)c1ccccc1)N(C)C/C=C/c1ccccc1 (configuration not stated)
Potency [1]: inactive
Potency [2]: inactive
outcome [18]: inactive
Potency [15]: inactive
Potency [6]: inactive
Potency [7]: inactive
Potency [16]: inactive
Potency [19]: inactive
max response [9]: -19.6%
Potency [17]: inactive
Potency [10]: inactive
Potency [11]: inactive
outcome [14]: inactive

COc1ccc(C(=O)N2CCCC2=O)cc1
Potency [1]: inactive
Potency [2]: inactive
Potency [3]: inactive
Potency [15]: inactive
Potency [5]: inactive
Potency [6]: inactive
Potency [7]: inactive
Potency [19]: inactive
max response [9]: -7.3%
Potency [17]: inactive
Potency [11]: inactive
outcome [14]: inactive

OC(Cn1cncn1)(c1ccc(F)cc1)c1ccccc1F (configuration not stated)
Potency [1]: inactive
Potency [2]: inactive
outcome [18]: inactive
Potency [15]: inactive
Potency [5]: inactive
Potency [6]: inactive
Potency [7]: inactive
Potency [16]: inactive
Potency [8]: inactive
Potency [19]: inactive
max response [9]: -0.588%
Potency [10]: inactive
Potency [11]: inactive
Potency [12]: inactive
Potency [13]: inactive
outcome [14]: inactive

Reference: PubChem BioAssay (Tox21)
